Among the data in PubChem BioAssay AID602144 (Vanderbilt Specialized Chemistry Center, 2011) are remaining activity values, retold here.

The test addresses Phospholipase D1 (Homo sapiens) (UniProt Q13393). Put plainly: cellular phospholipase D1 activity inhibition – Calu-1 cells, single concentration (AID 602144).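 Also: tested at 200 nM.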 The conditions noted are these: cellular PLD1 activity, hits give low values.

Each structure is given as a SMILES string. Activity calls are given as the source filed them. Rule as the data show it: active = remaining activity below about 50%; inactive = the rest.

Phospholipase D1 (Homo sapiens), sequence (Q13393 whole entry, looked up): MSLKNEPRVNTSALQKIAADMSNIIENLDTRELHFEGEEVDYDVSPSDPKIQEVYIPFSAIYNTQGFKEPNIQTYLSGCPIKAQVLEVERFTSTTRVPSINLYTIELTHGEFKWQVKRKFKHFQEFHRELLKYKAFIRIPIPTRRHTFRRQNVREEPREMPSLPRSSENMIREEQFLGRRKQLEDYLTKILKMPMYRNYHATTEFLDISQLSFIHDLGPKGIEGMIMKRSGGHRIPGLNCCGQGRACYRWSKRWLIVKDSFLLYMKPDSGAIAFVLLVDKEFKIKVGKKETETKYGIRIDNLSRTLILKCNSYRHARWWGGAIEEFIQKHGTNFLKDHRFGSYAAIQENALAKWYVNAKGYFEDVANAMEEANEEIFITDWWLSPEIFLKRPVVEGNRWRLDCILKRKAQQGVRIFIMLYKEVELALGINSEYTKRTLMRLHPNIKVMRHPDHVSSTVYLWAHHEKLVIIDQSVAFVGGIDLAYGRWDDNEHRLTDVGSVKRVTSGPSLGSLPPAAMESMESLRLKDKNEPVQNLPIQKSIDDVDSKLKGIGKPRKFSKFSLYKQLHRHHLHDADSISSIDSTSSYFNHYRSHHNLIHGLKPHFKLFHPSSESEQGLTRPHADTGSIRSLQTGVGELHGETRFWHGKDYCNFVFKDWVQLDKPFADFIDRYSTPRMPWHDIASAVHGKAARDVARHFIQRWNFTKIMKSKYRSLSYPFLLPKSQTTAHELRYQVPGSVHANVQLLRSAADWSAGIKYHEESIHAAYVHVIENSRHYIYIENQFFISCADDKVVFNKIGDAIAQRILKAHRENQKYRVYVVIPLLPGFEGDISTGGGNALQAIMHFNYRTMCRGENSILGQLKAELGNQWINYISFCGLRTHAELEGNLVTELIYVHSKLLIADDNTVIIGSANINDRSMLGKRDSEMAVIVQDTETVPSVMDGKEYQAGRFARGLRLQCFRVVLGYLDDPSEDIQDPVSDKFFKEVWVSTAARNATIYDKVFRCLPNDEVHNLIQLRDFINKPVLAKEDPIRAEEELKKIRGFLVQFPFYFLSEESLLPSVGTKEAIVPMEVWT
Phospholipase D1 (Homo sapiens), sequence (Q13393 whole entry, looked up): as above

Usually remaining activity stands for the signal under treatment as a percentage of the control signal. `CC(C(=O)NCCN1CCC(n2c(=O)[nH]c3ccccc32)CC1)(c1ccccc1)c1ccccc1`: the remaining activity was 104% (inactive).
As for `C[C@@H](CN1CCC2(C=Cc3ccccc32)CC1)NC(=O)[C@H]1C[C@@H]1c1ccccc1`, the figure is 126% (inactive); as for `O=c1[nH]c2ccccc2n1C1CCN(CCNC(=S)Nc2ccccc2F)CC1`, 109% (inactive); as for `O=c1[nH]c2ccccc2n1C1CCN(CCNS(=O)(=O)c2ccc([N+](=O)[O-])cc2)CC1`, 119% (inactive).
